Screening results as filed in PubChem BioAssay.
Hits are enriched below; roughly 27% of the tested compounds scored in any of these assays.
Cav3 T inh – human Cav3.2 channel inhibition, primary screen; 4% of 100,000 active; Cav3.2-expressing cells, Fluo-4 calcium fluorescence FDSS; hits give low values; AID 449739; B-score at 10 µM;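 active = single-dose well whose peak fluorescence ratio is a statistical outlier from its plate by either plate-standardised score or position-corrected B-score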
CYP2C19 act – activators of human cytochrome P450 2C19; recombinant CYP2C19, luciferin-H EGE luminescence; hits give high values; 0 = fully inhibited enzyme, 1 = untreated enzyme; activation factor at 5 µM; 96,000 tested, under 10 active;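 active = activation factor of at least 2 at 5 µM in the primary screen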;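 also: 0 = wells with 2.5 mM tranylcypromine and 1 = vehicle-only wells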
CYP2C9 inhib – blocks human cytochrome P450 2C9. 20% of 96,000 active. P11712. AID 777. inhibition, % at 5 µM. CYP2C9 Supersomes, luciferin-H conversion, luminescence;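 active = blocking of liver enzyme CYP2C9 beyond about 50% at 5 µM, limit read from the data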
Target sequence (P11712 whole entry, looked up): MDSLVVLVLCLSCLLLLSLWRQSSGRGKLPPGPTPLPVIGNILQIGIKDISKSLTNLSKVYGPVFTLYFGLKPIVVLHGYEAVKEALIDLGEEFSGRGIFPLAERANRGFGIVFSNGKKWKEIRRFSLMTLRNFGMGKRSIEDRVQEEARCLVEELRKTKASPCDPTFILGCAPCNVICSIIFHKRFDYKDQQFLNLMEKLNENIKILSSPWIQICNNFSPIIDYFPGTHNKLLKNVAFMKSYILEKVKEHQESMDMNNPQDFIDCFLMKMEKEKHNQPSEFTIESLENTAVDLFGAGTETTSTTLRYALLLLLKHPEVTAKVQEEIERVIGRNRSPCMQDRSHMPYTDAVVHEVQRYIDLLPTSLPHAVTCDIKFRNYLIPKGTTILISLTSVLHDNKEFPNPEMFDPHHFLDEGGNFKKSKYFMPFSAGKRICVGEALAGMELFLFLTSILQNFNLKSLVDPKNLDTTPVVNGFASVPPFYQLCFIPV
CYP2C19 inh – inhibitors of human CYP2C19; P33261; CYP2C19 Supersomes, luciferin-H EGE luminescence, 30 min; inhibition, % at 5 µM; 21% of 96,000 active; AID 778;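 active = CYP2C19 inhibition above a set limit at 5 µM in the primary screen, cut at about 50% in these data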;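 also: plate controls were negative control wells for no effect and 2.5 mM tranylcypromine positive control for full effect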
CYP2C9 activ – increases human cytochrome P450 2C9 activity. 1.4% of 96,000 active. activation factor at 5 µM. P11712. recombinant CYP2C9, luciferin-H conversion, luminescence; hits give high values; factor 1 = untreated enzyme, 0 = blocked;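 active = activation factor of 2 or more for CYP2C9 at a 5 µM dose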;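 also: 0 = sulfaphenazole-blocked wells and 1 = vehicle-only wells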
Starred values were filed as active, the others as inactive; . = not tested or not shown.

SMILES	Cav3 T inh	CYP2C19 act	CYP2C9 inhib	CYP2C19 inh	CYP2C9 activ
COc1cccc(NC(=O)c2cccs2)c1	-0.329	0.5	28.9	54.0*	0.7
C=CCn1c(SCC(N)=O)nnc1-c1cc(Br)ccc1O	0.878	0.1	23.7	86.9*	0.8
Fc1cccc(NCc2cn3ccccc3n2)c1	-0.984	0.2	31.8	78.0*	0.7
O=C(Nc1ccc(Cc2ccncc2)cc1)c1ccc(Br)o1	0.00178	0.1	96.8*	86.7*	0
c1ccc(COc2ccc(OCCCn3cncn3)cc2)cc1	-0.0471	0.1	95.6*	94.4*	0
Cc1nccn1CC(O)COC1CCCCC1 (configuration not stated)	-0.247	1	-8.6	0.3	1.1
Cc1c(NC(=O)/C(C#N)=C/C2CC=CCC2)c(=O)n(-c2ccccc2)n1C (configuration not stated)	.	1.1	-0.7	-12.2	1
CCC(=O)Nc1ccc(C(=O)OCc2ccccc2Cl)cc1	-0.891	0.4	-63.2	57.4*	1.6
COc1ccc(C2C(=O)c3ccccc3C2=O)cc1	-1.18	.	.	.	.
O=C(CCSc1ccc(Cl)cc1)N1CCOCC1	1.01	.	.	.	.
COc1ccccc1NC(=O)Cn1nnc(-c2ccccc2NC(=O)c2cccs2)n1	0.109	1	25.8	-1.3	0.7
COc1ccccc1NC(=O)N(Cc1ccco1)Cc1cc2cc(C)cc(C)c2[nH]c1=O	-5.11*	0.4	61.5*	59.8*	0.4
CCCC(=O)Nc1ccccc1NC(=O)c1cc(OC)c(OC)c(OC)c1	1.38	1	71.2*	1.2	0.3
CCOC(=O)C1CCN(Cc2nc(-c3ccc(OC)c(OC)c3)no2)CC1	0.172	1.2	-9.5	-16.3	1.1
Nc1nc(CN2CCN(Cc3ccc4c(c3)OCO4)CC2)nc(Nc2ccccc2)n1	-1.43	1	10.4	0.7	0.9
O=C(COc1ccccc1)NCC(c1cccs1)N1CCOCC1 (configuration not stated)	-0.638	.	.	.	.
CCOC(=O)N1CCC(NC(=O)C2CCN(S(=O)(=O)c3cccs3)CC2)CC1	1	0.9	22.0	8.7	0.8
Cc1ccc(N(CC(=O)N/N=C/c2cccs2)S(C)(=O)=O)cc1Cl	-2.13	0.5	68.6*	47.0	0.3
Brc1ccc(-c2nnc3n2C2(CCCC2)Cc2ccccc2-3)o1	-1.83	.	.	.	.
CC(C)NC(=O)CSc1nc(Cc2cccs2)nc2ccccc12	0.372	0.5	33.3	49.9	0.7
CC(=O)NC1C(c2nc3ccccc3s2)=C(c2ccccc2)C(=O)N1c1ccc(C)cc1 (configuration not stated)	.	0.6	27.6	42.0	0.7
CCc1cc(-c2[nH]ncc2-c2ccc3c(c2)OCO3)c(O)cc1O	.	0	98.6*	99.6*	0
CCOC(=O)C1=C(N)n2c(s/c(=C\c3cccnc3)c2=O)=C(C(=O)OCC)C1c1cccnc1 (configuration not stated)	.	0.4	69.6*	62.7*	0.3
COC(=O)c1[nH]c2ccccc2c1NC(=O)CN1CCN(Cc2ccc3c(c2)OCO3)CC1	0.00175	0.5	41.0	51.1*	0.6
CC(O)c1n(C)c(Cl)c[n+]1C (configuration not stated)	.	1	-20.9	-3.0	1.2
SMILES	Cav3 T inh	CYP2C19 act	CYP2C9 inhib	CYP2C19 inh	CYP2C9 activ
Cn1c(=O)oc2cc(S(=O)(=O)N3CCCC(C(=O)N4CCc5ccccc5C4)C3)ccc21 (configuration not stated)	0.818	0.1	47.6	91.4*	0.5
COc1ccc2c(C(=O)CN3CCC(C)CC3)c[nH]c2c1	0.599	0.9	14.0	13.7	0.9
Clc1ccc(Cn2ncc3c(NCc4ccccc4)ncnc32)cc1	-6.86*	1.1	40.3	-9.3	0.6
CC(=O)c1c(C(C)=O)c(C)n(-c2nc(-c3cccs3)c(C)s2)c1C	-1.25	0.8	47.4	18.1	0.5
COc1ccc(C(=O)Nc2nc3c(s2)Cc2cc(OC)ccc2-3)cc1	0.721	0.7	37.3	33.6	0.6
CCOc1ccc2nc(SC(C)C(N)=O)[nH]c2c1 (configuration not stated)	0.617	0.6	17.6	44.7	0.8
COc1ccc(NC(=O)C2CCN(c3nc(C)cc(C)n3)CC2)cc1	0.403	.	.	.	.
COc1ccc(S(=O)(=O)N2CCN(c3ccc4nnc(-c5ccccc5)n4n3)CC2)cc1	1.85	0.2	87.2*	76.0*	0.1
COc1ccc(Cl)cc1NC(=O)CSc1nnc(-c2ccncc2)n1CC1CCCO1 (configuration not stated)	0.119	0.4	49.4	59.8*	0.5
Cc1cc(C)n(-c2nc3ccccc3c(=O)n2OCC(=O)N(C)C)n1	1.75	1	-9.9	-1.5	1.1
COc1ccc(CN2CCc3ccccc3C2)c(OC)c1OC	1.1	0.4	2.9	61.2*	1
C/C(=N\NC(=O)c1ccccn1)C12CC3CC(CC(C3)C1)C2	-0.343	1	3.7	-4.6	1
Cc1ccc2[nH]c3c(c2c1)CN(C(=O)CN1CCN(c2cccc(C)c2C)CC1)CC3	-3.14	0.5	88.7*	49.1	0.1
COC(=O)C1=C(C)N(CCC2=CCCCC2)C(=O)C1	-0.0248	0	44.1	97.8*	0.6
Cc1nc(C(=O)Nc2cccc(Cl)c2)nn1-c1cc(OC(C)C)c(Cl)cc1Cl	.	0.4	69.7*	62.3*	0.3
CCOC(=O)C(C)n1cnc2c(nnn2-c2ccc(C)cc2)c1=O (configuration not stated)	0.95	1	15.7	2.5	0.8
COc1cc(/C=C2/S/C(=N/S(=O)(=O)c3ccccc3)NC2=O)c([N+](=O)[O-])cc1OC	-2.98	0.9	99.1*	6.8	0
Cc1ccccc1C(=O)c1cccn1CC(=O)NCC1CCCO1 (configuration not stated)	1.77	0.9	4.2	9.7	1
COc1ccc(-c2nc(CSCC(=O)N3CCN(C4CCCCC4)CC3)c(C)o2)cc1OC	-0.435	.	.	.	.
CCSc1nnc(NC(=O)CSc2nc3c(c(=O)n2-c2ccccc2OC)SCC3)s1	0.273	.	.	.	.
CN(C)c1nc(NCc2ccccc2)nc(SCC(=O)Nc2ccc(Cl)c(Cl)c2)n1	-4.11*	0.5	85.9*	48.0	0.1
c1ccc(Cc2ccc(OCCn3cncn3)cc2)cc1	-0.577	0	98.0*	97.0*	0
O=C(NCc1cccs1)Nc1cccc(Cl)c1	0.557	.	.	.	.
Cc1ccc(NC(=O)c2cc3c(s2)CCC3)cc1S(=O)(=O)N1CCOCC1	0.249	1.3	-0.3	-34.4	1
Cc1cccc(NC(=S)N(C)C2(c3ccccc3Cl)CCCCC2=O)c1 (configuration not stated)	-1.31	0	67.8*	96.6*	0.3
Cc1ccc2c(c1)c1c3n2CC(=C2C(=O)OC(C)(C)OC2=O)NC3CCC1 (configuration not stated)	-1.63	0.6	81.0*	40.3	0.2
O=C(Nc1cn(-c2ccccc2)nc1-c1cccs1)c1ccco1	-2.3	0.6	35.2	37.0	0.6
